Shown are actives, neighbours in structure and some others; about 21% of the full set was active somewhere.
Pf growth 48h: Primary qHTS for delayed death inhibitors of the malarial parasite plastid, 48 hour incubation. P. falciparum luciferase growth in erythrocytes, 48 h. Potency, µM (series often up to 28.7 µM), hits mostly inhibitors. hit rate 5.9% among 310,000. AID 504832, 2011; active means well fitted inhibition curve with a large enough effect; inconclusive means small, poorly fitted or top-dose-only effect, or another doubt; inactive means no such curve, though single readings can be large or run the other way
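First compound was added to culture medium, then infected red cells at 0.1% parasitemia and 2% hematocrit (final). After incubation at 37 C under 5% CO2, luciferase detection reagent was dispensed and light output recorded.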
NS1 function inh: qHTS Assay for Inhibitors of Influenza NS1 Protein Function. hit rate 0.4% among 270,000. Potency, µM (top dose mostly 46.1 µM); further: actives are rising curves; nearly all actives have a fitted effect of over 50% in size
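Read-out: OD600 growth recovery of NS1-expressing budding yeast. Cells grown overnight at 30C in -URA glucose medium, washed, resuspended and diluted 1:100 in 2% galactose assay medium, pH 6.0. Same strain lacking NS1 served as positive control.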
CHX counter: Cycloheximide Counterscreen for Small Molecule Inhibitors of Shiga Toxin. max response, %. cell reporter, cycloheximide protein synthesis inhibition counterscreen. hit rate 12% among 300,000; in the data active means max response mostly above about 13%, no sharp cut-off; inactive means mostly below about 14%; further: read at 38.3 µM for the half of the compounds with a filed dose
Pf growth 96h: Primary qHTS for delayed death inhibitors of the malarial parasite plastid, 96 hour incubation; Potency, µM (doses to about 28.7 µM), usual class: inhibitors; P. falciparum luciferase reporter growth, 96 h; AID 504834, 2011; hit rate 6.9% among 320,000; active means well fitted inhibition curve with a large enough effect; inconclusive means small, poorly fitted or top-dose-only effect, or another doubt; inactive means no such curve, though single readings can be large or run the other way
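P. falciparum expressing integrated firefly luciferase grown in erythrocytes (2% hematocrit, 0.05% parasitemia final) with compounds for 96 hours at 37 C, 5% CO2. Growth inhibition read as loss of luminescence after adding luciferase detection reagent.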
SARS PLP yeast: qHTS of Yeast-based Assay for SARS-CoV PLP; Potency, µM (doses to about 32.9 µM), hits mostly activators; AID 485353, 2010; S. cerevisiae expressing SARS-CoV PLpro, growth rescue; hit rate 0.19% among 330,000; further: nearly all actives have a fitted effect of over 55% in size
Shiga toxin inh: A qHTS for Small Molecule Inhibitors of Shiga Toxin; hit rate 9.2% among 290,000; Vero cells, Shiga toxin protein synthesis inhibition reporter; inhibition, % at 38.7 µM; in the data active means inhibition mostly above about 28%, no sharp cut-off; inactive means mostly below about 43%
Large screens that a line does not name were inactive. Unless noted, the call rests on the fitted dose curve.

Cc1nc2ccc(NC(=S)N3CCOCC3)cc2nc1C	none
CC(C)CN(C(=O)c1cccc(S(=O)(=O)N2CCN(Cc3ccccc3)CC2)c1)C1CCS(=O)(=O)C1 (stereo not drawn)	Pf growth 96h inconclusive (no result: NS1 function inh, CHX counter, Shiga toxin inh)
Cn1nc(C(F)(F)F)c2cc(C(=O)Nc3ccc(F)cc3)sc21	Pf growth 48h inconclusive, Pf growth 96h inconclusive
CC1CCCCN1C(=O)CSc1nc2ccccc2[nH]1 (stereo not drawn)	CHX counter 32.6, Shiga toxin inh 81.3 (no result: NS1 function inh)
O=C(Nc1cccc2c1CCCC2)c1ccc(Br)o1	none
CCCN(Cc1nnc(-c2ccccc2Cl)o1)C(=O)c1cccc(S(=O)(=O)N2CCOCC2)c1	Pf growth 48h inconclusive, Pf growth 96h inconclusive
COc1ccc(-c2nnc(SCC(=O)NCc3cccs3)n2CC(C)C)cc1	Pf growth 96h inconclusive (no result: Pf growth 48h)
COc1ccccc1N1CCN(C(=O)c2sc3nc(-c4ccccc4)cn3c2C)CC1	Pf growth 48h inconclusive
CCNc1nc(OC)nc(N(OC)S(=O)(=O)c2ccc(C)cc2)n1	none
CC(C)Nc1ccc(Nc2ccccc2)cc1	Pf growth 48h 4.1µM, Pf growth 96h 2.6µM (no result: NS1 function inh, CHX counter, Shiga toxin inh)
Cc1cc(C)n2c(Br)c(CSc3nc4ccccc4s3)nc2n1	CHX counter 34, Pf growth 96h inconclusive, SARS PLP yeast inconclusive
O=C(CCNC(=O)c1ccc(Cl)cc1)Nc1nc2ccccc2[nH]1	none (no result: Pf growth 48h, NS1 function inh, CHX counter, Pf growth 96h, Shiga toxin inh)
CC1CCCCN1C(=O)CSc1nc(-c2ccccc2)cc(=O)[nH]1 (stereo not drawn)	none
OCCN(Cc1ccccc1)Cc1nc(CC2CC2)no1	Pf growth 96h 1.65µM
Fc1ccccc1-c1csc(=Nc2cccnc2)n1CCCn1ccnc1	Pf growth 48h 7.38µM, Pf growth 96h 14.7µM
O=C(/C=C/c1ccco1)N1CCN(S(=O)(=O)c2ccccc2)CC1	none (no result: Pf growth 48h, NS1 function inh, CHX counter, Pf growth 96h, Shiga toxin inh)
CC(=O)Nc1cc(-c2ccccc2)ccc1O	Pf growth 48h inconclusive
COc1ccccc1-c1nc(-c2ccc(Br)cc2)no1	CHX counter 30 (no result: Pf growth 48h)
COc1cc(N/N=C/c2ccc(N(C)C)cc2)ncn1	CHX counter 44.8, Pf growth 96h inconclusive, Shiga toxin inh 97.4
Cc1nn(Cc2ccc(Cl)cc2)c(C)c1NC(=O)CSc1nc2c(c(C(F)(F)F)n1)CCc1ccccc1-2	Pf growth 48h inconclusive, Pf growth 96h 4.65µM
CCn1ccc(C(=O)NC2CCCC2)n1	none
CN1CCC[C@@H]1c1cccnc1	Pf growth 96h 15µM (no result: NS1 function inh, CHX counter, SARS PLP yeast, Shiga toxin inh)
Nc1c2nc(-c3ccccc3Cl)[nH]c(=O)c2nc(=O)n1-c1ccccc1	CHX counter 22.5, Shiga toxin inh 58.1
c1ccc2c(c1)CC1(CCCC1)N=C2N1CCOCC1	none
CC(C)C(=O)Nc1cccc(C(=O)Nc2nnc(C(C)C)s2)c1	CHX counter 42.0, Shiga toxin inh 92.0
COc1ccc2[nH]c3c(c2c1)CCN1C(=O)C(CC(=O)NCc2cccc(C(F)(F)F)c2)C[C@H](C(=O)N(C(C)C)C(C)C)[C@@]31C (stereo partly drawn)	none (no result: Pf growth 48h, NS1 function inh, CHX counter, Pf growth 96h, Shiga toxin inh)
COc1cccc(-c2ccnc3[nH]n(-c4ccccc4)c(=O)c23)c1	none
COc1ccc(S(=O)(=O)N2CCOCC2)cc1NC(=O)CNC(=O)c1cccs1	Pf growth 48h inconclusive (no result: NS1 function inh, CHX counter, Shiga toxin inh)
CCc1cc2c(nc1CC)CCN(CC/C(C)=N/OC[C@H]1O[C@H](c3ccccc3)C=C[C@@H]1Oc1ccc(OC)cc1)C2	Pf growth 48h inconclusive, Pf growth 96h 4.7µM
C#CCOCCOCCOCCNc1nc(N2CCN(C(=O)C([C@@H](C)O)n3cc([C@@H](N)CCCCN)nn3)CC2)nc(N2CCN(C(=O)[C@H](CCCCN)n3cc([C@@H](N)CC(N)=O)nn3)CC2)n1 (stereo partly drawn)	none (no result: Pf growth 48h, NS1 function inh, CHX counter, Pf growth 96h, Shiga toxin inh)
Cc1cccc(OCCOC(=O)Nc2ccccc2)c1	CHX counter 16
Cc1cc(C)nc(SCCn2c(N(C)Cc3ccccc3)nc3c2c(=O)n(C)c(=O)n3C)n1	Pf growth 48h 7.38µM, Pf growth 96h inconclusive
CCc1ccc(NC(=O)C(=O)NCc2ccccn2)cc1	CHX counter 24, Shiga toxin inh 60
CCC(O)(c1ccccc1)C(CN1CCOCC1)c1ccccc1 (stereo not drawn)	Pf growth 48h inconclusive
Cc1csc(SCC(=O)Nc2nc3ccccc3s2)n1	CHX counter 32, Shiga toxin inh 65 (no result: Pf growth 96h)
Cc1ccc(N(CC(=O)NCC2CCCO2)C(=O)CCC(=O)Nc2ccccn2)cc1C (stereo not drawn)	Pf growth 96h inconclusive
COc1ccccc1N1CCN(C(=O)c2ccc3c(Cl)c4c(nc3c2)CCCC4)CC1	Pf growth 96h 12µM
CC(=O)Nc1ccc(C(=O)/C=C/c2ccco2)cc1	none
Cc1cnc(NC(=O)C(C)N2CCN(C)CC2)s1 (stereo not drawn)	none (no result: NS1 function inh)
CN(O)/C=c1/ccc2c(n1)C(=O)C=CC=2	Pf growth 48h 8.3µM, Pf growth 96h 12µM
Cc1cc(C)cc(NC(=O)COC(=O)CCc2ccc(S(=O)(=O)N3CCOCC3)cc2)c1	none (no result: NS1 function inh)
Nc1nc2[nH]cc(CCc3ccc(C(=O)NC(CCC(=O)O)C(=O)O)cc3)c2c(=O)[nH]1 (stereo not drawn)	Pf growth 48h 0.67µM, Pf growth 96h 1.3µM (no result: NS1 function inh, CHX counter, SARS PLP yeast, Shiga toxin inh)
O=C(CN1C(=O)c2ccccc2C1=O)N1CCN=C1c1ccccc1	none
O=C(CN1CC(c2ccccc2)CC1=O)NCc1ccc(F)cc1 (stereo not drawn)	Pf growth 96h 4.15µM
COc1ccc2oc(-c3ccc(C)c(NC(=O)c4ccc(N5CCOCC5)c([N+](=O)[O-])c4)c3)nc2c1	CHX counter 59, Pf growth 96h inconclusive, Shiga toxin inh 134
O=C(Cn1cc(C(F)(F)F)ccc1=O)NCc1ccc(F)cc1	CHX counter 29.3, Shiga toxin inh 36.1
COc1cc(NC(=O)CC(C)C)ccc1NC(=O)c1ccco1	none (no result: Pf growth 48h, CHX counter, Pf growth 96h, SARS PLP yeast, Shiga toxin inh)
O=C(CCS(=O)(=O)c1ccccc1)N1CCOCC1	CHX counter 31 (no result: NS1 function inh)
COc1cc(OC)c(OC)cc1CNCCc1cccc(F)c1	none (no result: Pf growth 48h)
CC(C)(C=O)C1=CC(=O)c2ccccc2C1=O	Pf growth 48h inconclusive, CHX counter 28, Pf growth 96h inconclusive, Shiga toxin inh 25
CCCNC(=O)c1ccccc1NC(=O)COc1ccc(OC)cc1	none (no result: Pf growth 48h)
O=C(CCCSc1nc2ccccc2[nH]1)N1CCN(c2ccccc2)CC1	Pf growth 48h inconclusive, Pf growth 96h inconclusive
O=C(CN(Cc1ccco1)C(=O)CNS(=O)(=O)c1ccc(F)cc1)NCc1ccccc1	none
NC(=O)[C@H]1CC2(CC(c3cccc(NC(=O)COc4ccc(Cl)cc4)c3)=NO2)CN1C(=O)C(c1ccccc1)c1ccccc1 (stereo partly drawn)	Pf growth 48h 13µM, Pf growth 96h inconclusive
COc1ccc(/C=C2\CCC/C(=C\C=N\N(C)C)C2=O)cc1	CHX counter 27.7, Pf growth 96h inconclusive (no result: NS1 function inh)
NC(=O)C(=O)N/N=C1\CCc2ccccc21	CHX counter 37, Shiga toxin inh 62 (no result: NS1 function inh)
